Shown are actives, neighbours in structure and some others; about 11% of the full set was active somewhere.
HEK293 tox: HEK 293 cell cytotoxicity. AID 1345083. 6.6% of 94,000 active. Potency, µM (titrated, usually from 115 µM), inactives show at the top dose activity change, negative = cytotoxicity, usual class: inhibitors. HEK 293 viability, ATP luminescence (CellTiter-Glo), 48-72 h; note: nearly all actives have a fitted effect of over 60% in size
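qHTS cytotoxicity; HEK 293, 250 cells/well; compound pinned; 48 or 72 hr, 37 degree Celsius, 5% CO2, 95% humidity; CellTiter-Glo, 10 min RT; luminescence (ATP).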
Luciferase inh: Photinus pyralis luciferase inhibition. Potency, µM (series often up to 115 µM), most hits filed as inhibitors. P08659. 2.5% of 76,000 active. purified P. pyralis luciferase, luminescence, biochemical; note: nearly all actives have a fitted effect of over 65% in size
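Luminescence read by CCD imager after adding enzyme (10nM final) to wells holding compound, titrated in qHTS. Substrates 10uM each D-luciferin and ATP; buffer 50mM Tris acetate pH 7.5, 10mM Mg acetate, Tween-20, BSA.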
3T3 cytotox: cytotoxic compounds in NIH 3T3 cells. NIH 3T3 viability, CellTiter-Glo ATP luminescence, 48-72 h. Potency, µM (highest dose often 96.7 µM), inactives show top-dose activity change, negative = cytotoxicity, most hits filed as inhibitors. 4.3% of 94,000 active. AID 1345082; note: nearly all actives have a fitted effect of over 55% in size
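Mouse fibroblast NIH 3T3 cells, 400 per well, received compound via pintool and were incubated for 48 or 72 hr prior to CellTiter-Glo ATP luminescence measurement.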
NPR1 antag: antagonists of human natriuretic peptide receptor Npr1 | P16066 | AID 1347048 | Potency, µM (titrated, usually from 46.3 µM), for inactives: at the highest dose activity change, negative = inhibition, usual class: inhibitors | 1.6% of 76,000 active | HEK293 hNpr1 GloSensor cGMP, ANP-stimulated luminescence; calls by dose curve; note: nearly all actives have a fitted effect of over 60% in size
Target sequence (P16066 whole entry, looked up): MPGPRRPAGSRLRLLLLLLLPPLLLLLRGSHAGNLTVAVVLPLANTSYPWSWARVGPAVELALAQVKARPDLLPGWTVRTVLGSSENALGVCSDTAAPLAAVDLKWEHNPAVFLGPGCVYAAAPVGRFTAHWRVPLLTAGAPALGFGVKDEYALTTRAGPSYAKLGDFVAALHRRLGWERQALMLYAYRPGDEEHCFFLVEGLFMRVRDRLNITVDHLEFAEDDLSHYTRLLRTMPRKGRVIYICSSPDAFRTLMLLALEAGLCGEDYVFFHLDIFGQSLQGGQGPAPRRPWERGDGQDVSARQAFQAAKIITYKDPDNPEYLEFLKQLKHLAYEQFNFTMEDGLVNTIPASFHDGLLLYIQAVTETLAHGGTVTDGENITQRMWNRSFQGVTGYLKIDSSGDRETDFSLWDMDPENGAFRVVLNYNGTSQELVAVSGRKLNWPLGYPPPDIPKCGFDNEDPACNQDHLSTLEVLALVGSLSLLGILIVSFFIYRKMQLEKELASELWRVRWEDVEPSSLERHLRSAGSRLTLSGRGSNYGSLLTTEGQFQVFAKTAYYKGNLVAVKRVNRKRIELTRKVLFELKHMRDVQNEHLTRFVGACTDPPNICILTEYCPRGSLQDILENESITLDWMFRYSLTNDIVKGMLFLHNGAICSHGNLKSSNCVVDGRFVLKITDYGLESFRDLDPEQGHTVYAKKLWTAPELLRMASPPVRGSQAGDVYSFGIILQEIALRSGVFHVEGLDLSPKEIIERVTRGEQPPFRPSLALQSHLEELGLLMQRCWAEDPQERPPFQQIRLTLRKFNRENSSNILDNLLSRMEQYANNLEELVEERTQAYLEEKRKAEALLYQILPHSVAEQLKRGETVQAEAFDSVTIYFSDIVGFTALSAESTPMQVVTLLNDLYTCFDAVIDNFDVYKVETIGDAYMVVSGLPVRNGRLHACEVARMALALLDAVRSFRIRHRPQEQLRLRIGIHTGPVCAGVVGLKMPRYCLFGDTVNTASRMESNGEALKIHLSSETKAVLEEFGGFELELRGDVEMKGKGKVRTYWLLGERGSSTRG
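HEK293 cells stably expressing human Npr1 and cGMP GloSensor pGS-40F, loaded 2 h with 2% GloSensor reagent, given compound 30 min at room temperature. Luminescence read before and 20 min after 0.1 nM hNppA.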
An asterisk follows results filed as active; ! = not active in a repeat; [ ] = another dose, or the depositor's remark. Unless noted, calls come from the whole dose curve; as a rule, active = well fitted curve in the direction sought with a large enough effect; inconclusive = small, poorly fitted or top-dose-only effect, or another doubt; inactive = no such curve, though single readings can be large; an effect the other way counts as inactive or inconclusive. % is set by controls: 0 for no effect and ±100 for the full control effect; potency is the fitted concentration of half-maximal effect.

`CCOc1cccc2c1OC[C@@H]1CN(CC)C(=O)CCN(C(=O)COc3ccccc3)[C@H]21` gave HEK293 tox -24.6% and 3T3 cytotox inconclusive.
O=C(Nc1cccnc1)c1nc2c(o1)CCN(CCCc1ccccc1)CC2 was read as HEK293 tox inconclusive, Luciferase inh inactive, 3T3 cytotox inconclusive and NPR1 antag -2.7%[70.6 µM].
Cc1cc(C)cc(NC(=O)N2CCCC(Cn3c(C4CC4)nc4cccnc43)C2)c1 (configuration not stated) was read as HEK293 tox inconclusive, Luciferase inh inactive, 3T3 cytotox -26.0% and NPR1 antag 3.0%.
Screening Cc1oc(C2CCN(C(=O)c3cc(CN4CCOCC4)on3)CC2)nc1C(=O)N1CCCC1 returned HEK293 tox -13.8% and 3T3 cytotox -20.1%.
COC(=O)c1ccc2nc(C[C@@H]3C[C@@H](C(C)C)[C@H](CNC4CCOCC4)C=C3C)[nH]c2c1 was read as HEK293 tox inconclusive, Luciferase inh inactive, 3T3 cytotox inconclusive and NPR1 antag 1.2%.
Screening c1csc(-c2nc3ccncc3[nH]2)c1 returned HEK293 tox inconclusive, Luciferase inh inconclusive, 3T3 cytotox 100µM*! and NPR1 antag 11.0%[70.6 µM].
`CCOc1ccc(CC(=O)N2CCC3(CC2)N=C(c2ccc(C)cc2)NO3)cc1` gave HEK293 tox 6.2%, Luciferase inh inactive, 3T3 cytotox -3.4% and NPR1 antag -13.5%.
Screening CCN1CCN(C(=O)c2cc(-c3ccccc3F)nc3c2cnn3C)CC1 returned HEK293 tox -13.0% and 3T3 cytotox -29.9%.
For CN1CCC2(C1)CN(CC1CCOCC1)c1ccc(C(=O)NCCOc3ccccc3)cc12 (configuration not stated) the results were HEK293 tox inconclusive, Luciferase inh inactive, 3T3 cytotox 31.6µM* and NPR1 antag -0.9%.
Cc1occc1C(=O)N1CCC2(CC1)CC(c1ccccc1)CN(C)C2 (configuration not stated) was read as HEK293 tox -3.8%, Luciferase inh inactive, 3T3 cytotox -4.2% and NPR1 antag 0.6%.
`CCc1cc(=O)n(CC(=O)N2CCN(c3ccc(F)cc3)CC2)c(N2CCOCC2)n1` gave HEK293 tox 25.1µM*, Luciferase inh inactive, 3T3 cytotox inconclusive and NPR1 antag -16.4%.
S=C(NC1CCCCC1)N[C@H]1CO[C@H]2[C@@H]1OC[C@@H]2n1cc(-c2ccccn2)nn1 was read as HEK293 tox 89.1µM*, Luciferase inh inactive, 3T3 cytotox inconclusive and NPR1 antag inconclusive.
Cn1ncc2c(C(=O)NC3CCOCC3)cc(-c3ccc(C(F)(F)F)cc3)nc21 was read as HEK293 tox inactive and 3T3 cytotox -7.5%.
`CS(=O)(=O)N1CCC(c2nc(CCOCC3CC3)no2)C1` (configuration not stated) gave HEK293 tox inactive and 3T3 cytotox 2.8%.
For COc1ccc(CN2Cc3[nH]cnc3C[C@H]2c2nc(-c3ccncc3)no2)cc1 the results were HEK293 tox inconclusive, Luciferase inh inactive, 3T3 cytotox inconclusive and NPR1 antag -26.4%[70.6 µM].
COc1ccc(CC(=O)N(C)Cc2ccc(F)cc2)cc1 was read as HEK293 tox inconclusive, Luciferase inh inactive, 3T3 cytotox -24.7%[138 µM] and NPR1 antag -1.6%[70.6 µM].
COc1ccc(CN2CCc3nc(C(=O)Nc4cccnc4)oc3CC2)cc1OC was read as HEK293 tox inconclusive, Luciferase inh inactive, 3T3 cytotox inconclusive and NPR1 antag -16.8%[70.6 µM].
For COc1ccc(-c2noc([C@@H]3C[C@@H](O)CN3C3CCN(C)CC3)n2)cc1 the results were HEK293 tox -23.3%[172 µM], Luciferase inh 70.8µM*, 3T3 cytotox -10.1%[174 µM] and NPR1 antag 7.1%[70.6 µM].
Cc1noc(C)c1-c1cc2c(c(-c3ccccc3Oc3ccccc3)c1)C(=O)N(C)C2 was read as HEK293 tox inconclusive, Luciferase inh inactive, 3T3 cytotox 12.6µM* and NPR1 antag -22.6%[70.6 µM].
Screening COc1cccc(CN2CCc3nc(C(=O)Nc4cccnc4)oc3CC2)c1 returned HEK293 tox inconclusive, Luciferase inh 22.4µM*, 3T3 cytotox inconclusive and NPR1 antag inconclusive.
Screening O=C1NC(=NC2CCCCC2)C2(CCN(Cc3cccnc3)CC2)N1c1cc(F)cc(F)c1 returned HEK293 tox inactive and 3T3 cytotox 28.2µM*.
O=C(C1CCOCC1)N1CC(Oc2ccc(-c3nc(-c4ccccc4)no3)cc2)C1 was read as HEK293 tox inconclusive, Luciferase inh inconclusive, 3T3 cytotox -15.2% and NPR1 antag inconclusive.
`Cn1nc(C2CCCC2)cc1NC(=O)C(C)(C)C` gave HEK293 tox inactive and 3T3 cytotox -13.4%[138 µM].
For COC(=O)c1cccc2nc([C@H]3CCN(Cc4ccccc4C)C3)oc12 the results were HEK293 tox 89.1µM*, Luciferase inh inactive, 3T3 cytotox inconclusive and NPR1 antag 3.5%[70.6 µM].
Screening c1ccc2ncc(CN3CC[C@H](c4nc5ccccc5[nH]4)C3)cc2c1 returned HEK293 tox 70.8µM*, Luciferase inh inactive, 3T3 cytotox inconclusive and NPR1 antag -16.4%[70.6 µM].
COc1ccccc1-c1cnc(Nc2ccc(CN3CCN(C)CC3)cc2)c2c1CCO2 was read as HEK293 tox 35.5µM*, Luciferase inh inconclusive, 3T3 cytotox 25.1µM* and NPR1 antag -10.5%[70.6 µM].
Screening O=c1[nH]c(C2CCCN(Cc3ccccc3)C2)nc2ccc(F)cc12 (configuration not stated) returned HEK293 tox 50.1µM*!, Luciferase inh inactive, 3T3 cytotox 28.2µM*! and NPR1 antag -12.2%[70.6 µM].
`COc1ccc(CCNC(=O)C2CCc3nnc(-c4ccc(F)cc4)n32)cc1` (configuration not stated) gave HEK293 tox 0.8% and 3T3 cytotox -1.8%.
For O=C1c2c(nc(COc3ccc(F)cc3)n2Cc2ccccc2)NCCN1CCOc1ccccc1 the results were HEK293 tox inconclusive, Luciferase inh inactive, 3T3 cytotox inconclusive and NPR1 antag inconclusive.
COC(=O)[C@@H]1Cc2c([nH]c3ccccc23)[C@@H]2C[C@@H](NCCCn3ccnc3)C[C@@H](c3ccc(F)c(F)c3)N12 was read as HEK293 tox 25.1µM*, Luciferase inh inactive, 3T3 cytotox 28.2µM* and NPR1 antag 6.2%.
`O=C(NC1CCN(c2cc(-c3ccc(Cl)cc3)[nH]n2)C1)c1ccc(Br)o1` (configuration not stated) gave HEK293 tox 35.5µM*, Luciferase inh inactive, 3T3 cytotox inconclusive and NPR1 antag -27.5%.
`COc1ccccc1C(=O)NCCn1ccn2nc(-c3cc(C)ccc3C)cc2c1=O` gave HEK293 tox inconclusive, Luciferase inh inactive, 3T3 cytotox inconclusive and NPR1 antag -4.0%.
Screening O=C(Cc1cccs1)N1CC(c2noc(C3CCCN3CC3CC3)n2)C1 (configuration not stated) returned HEK293 tox -7.5%, Luciferase inh inactive, 3T3 cytotox -20.4% and NPR1 antag 2.3%.
`Cc1noc(C)c1C(=O)NCC(=O)N1CCCCCCNC(=O)CC1c1ccccc1` (configuration not stated) gave HEK293 tox inactive, Luciferase inh inactive, 3T3 cytotox inactive and NPR1 antag -13.6%.

Screening data deposited in PubChem BioAssay by National Center for Advancing Translational Sciences (NCATS).
